The list is not random: actives were taken first. Their share in the collection is about 4.2%.
Wnt act = Wnt/beta-catenin pathway activators, primary screen, cell-based, plate reader, single point; Wnt/beta-catenin reporter cell assay, activator; activation, % at 9.35 µM; 300,000 tested, 1.2% active; AID 743398, 2014; in the data active = activation above about 30%, passing the limit was not always enough; inconclusive = no clear call, values can overlap the other calls;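 also: 0% = neutral control wells and 100% = positive control wells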
AHR activator = AHR activators, primary screen, cell-based, luminescence, luciferase reporter, human. 320,000 tested, 2.5% active. AID 2796, 2010. activation, % at 5 µM. Aryl hydrocarbon receptor (Homo sapiens), P35869. AHR-responsive luciferase reporter cells; in the data active = activation above about 47%;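 also: 0% = vehicle wells and 100% = reference agonist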
Target sequence (P35869 whole entry, looked up): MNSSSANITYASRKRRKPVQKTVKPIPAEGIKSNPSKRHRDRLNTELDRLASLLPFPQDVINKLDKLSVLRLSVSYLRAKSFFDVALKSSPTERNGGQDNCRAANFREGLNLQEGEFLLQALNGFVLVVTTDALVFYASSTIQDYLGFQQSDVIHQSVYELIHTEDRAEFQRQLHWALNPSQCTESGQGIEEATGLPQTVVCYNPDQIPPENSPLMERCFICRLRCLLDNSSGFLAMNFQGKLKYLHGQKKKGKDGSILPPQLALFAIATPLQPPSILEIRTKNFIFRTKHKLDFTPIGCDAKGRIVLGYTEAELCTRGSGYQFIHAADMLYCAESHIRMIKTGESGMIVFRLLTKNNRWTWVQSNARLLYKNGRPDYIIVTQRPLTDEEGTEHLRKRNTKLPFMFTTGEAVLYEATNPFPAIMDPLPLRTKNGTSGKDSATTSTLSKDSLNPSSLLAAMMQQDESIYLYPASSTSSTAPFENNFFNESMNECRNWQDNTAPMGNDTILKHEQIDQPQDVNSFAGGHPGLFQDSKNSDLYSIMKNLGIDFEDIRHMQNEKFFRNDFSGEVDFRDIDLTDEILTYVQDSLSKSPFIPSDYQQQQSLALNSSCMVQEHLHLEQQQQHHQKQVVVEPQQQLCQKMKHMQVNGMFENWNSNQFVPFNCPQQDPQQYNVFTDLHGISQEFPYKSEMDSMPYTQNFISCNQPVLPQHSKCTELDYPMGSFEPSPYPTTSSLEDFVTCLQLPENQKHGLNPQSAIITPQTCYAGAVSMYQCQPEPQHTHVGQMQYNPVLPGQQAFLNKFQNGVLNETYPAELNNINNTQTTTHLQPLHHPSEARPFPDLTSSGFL
MITF TRPM1 HTS = activators of MITF-driven TRPM1 promoter reporter, primary screen, cell-based, SK-MEL-5, luciferase, single point | 300,000 tested, 0.75% active | SK-MEL-5 TRPM1-promoter luciferase, 24 h; % of positive control, neutral wells = 0 | AID 588334, 2011 | activation, % at 12.5 µM;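 active = mean activation of at least 80% with every replicate also reaching 80%; inconclusive = mean reaches 80% but some replicate falls short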;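 also: 0% = neutral control wells and 100% = parthenolide positive control wells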
esBAF inh = Bmi1 luciferase reporter increase in mESCs, primary screen, esBAF inhibitor project, mouse ES cells, Bmi1 luciferase knock-in, single point; 24 h; 100% = twice the neutral-well signal; reporter increase, % at 12.5 µM; 350,000 tested, 2% active; AID 602393, 2012; in the data active = activation above about 40%; inconclusive = no clear call, values can overlap the other calls;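 also: 0% = median of the plate's neutral control wells and 100% = double that signal; a rise in the Bmi1 reporter signal indicates esBAF inhibition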
FXN GAA850 act = FXN promoter activators, primary screen, cell-based, luciferase luminescence, HEK293 lucGAA850 | HEK293 lucGAA850 FXN promoter luciferase reporter, 24 h; percent of 10 µM SAHA response | activation, % at 6 µM | 360,000 tested, 0.56% active;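 active = activation above the average of all compounds screened plus 3 SD, cutoff fixed separately per campaign, cut at about 7.5% in these data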;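 also: 0% = DMSO wells and 100% = 10 µM SAHA wells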
* hit, by the source's call; ? = inconclusive; · = not tested or not shown; ! = not confirmed by another sample.

SMILES | Wnt act | AHR activator | MITF TRPM1 HTS | esBAF inh | FXN GAA850 act
N#Cc1ccc(C#Cc2ccc3oc4ccccc4c(=O)c3c2)cc1 | 0 | -2 | 3 | -2 | 1
Clc1ccccc1-c1nnc(-c2ccccc2Cl)o1 | 29 | 18 | ? | 71* | 6
COc1ccc(OC)c(/C=C/c2nc3ccccc3[nH]c2=O)c1 | 0 | 60* | 1 | 9 | 3
Nc1ccc2nc(-c3ccccc3)[nH]c2c1 | 21 | 67* | · | 27 | 5
O=C(Nc1ncc([N+](=O)[O-])s1)c1cccs1 | 42*! | 12 | 19 | -9 | -2
CCc1ccc(N/C(N)=N/c2nc(CSc3ncccn3)cc(=O)[nH]2)cc1 | -1 | 50* | -24 | · | 1
O=C(NC1CCCCCCC1)NC1CCCCC1 | 58* | 7 | 91* | · | 6
CS(=O)(=O)N(CC(=O)Nc1ccc(Br)cc1F)C1CCCCC1 | 5 | 55* | · | 3 | 1
COC(=O)C[C@@H]1CC[C@@H]2[C@@H](COc3ccc(NC(=O)NC(C)C)cc3C(=O)N2C)O1 | · | · | · | -4 | ·
O=C(C[C@H]1CC[C@H](NC(=O)CN2CCOCC2)[C@H](CO)O1)NCCc1ccccc1 | · | · | · | -1 | ·
CCN(CC)C(=S)SCC(=O)c1ccccc1 | · | 5 | · | 55* | 6
COc1ccc(S(=O)(=O)Nc2ccc3c(c2)C(=O)N([C@@H](C)CO)C[C@H](C)[C@H](CN(C)C(=O)NC2CCCCC2)OCCCC[C@H](C)O3)cc1 | · | · | · | 4 | ·
Cc1ccc(C(=O)Nc2nc(C(C)(C)C)cs2)s1 | · | 17 | 68 | 66* | -1
Cc1ccc(/C=C/c2nc3ccccc3c(=O)[nH]2)cc1 | -3 | 9 | -14 | -56 | 3
NC(=O)N=Nc1c(O)[nH]c2c(Br)cc(Br)cc12 | · | 50* | · | · | ·
O=C(Nc1ccc(F)cc1)c1ccc2c(c1)S(=O)(=O)N=C1CCCCCN12 | 1 | 5 | 7 | 13 | 0
C[C@H](CO)N1C[C@H](C)[C@H](CN(C)Cc2ccncc2)OCCCC[C@H](C)Oc2ccc(NC(=O)Nc3ccc4c(c3)OCO4)cc2C1=O | · | · | · | 73* | ·
CCOc1ccc2nc(SCC3CC3(Cl)Cl)[nH]c2c1 (stereo not drawn) | 35* | 15 | · | · | 1
Cc1cc(C(=O)NCCCn2ccnc2)sc1-c1ccccc1 | · | 70* | 15 | 1 | 3
COc1ccccc1OCC(=O)Nc1ccc2c(c1)OCCO2 | 4 | 2 | ? | 45* | 2
O=C(Nc1ccc(C(F)(F)F)cc1)c1csc(-c2ccncc2)n1 | -6 | 66* | -6 | · | 3
COc1cc2c(cc1NC(=O)COC(=O)CNC(=O)c1ccccc1)oc1ccccc12 | 2 | 46 | -5 | · | 2
CCOC(=O)c1cc(-c2ccc(N)cc2)sc1N | · | -4 | 49 | 5 | 2
Cc1cccc(S(=O)(=O)N2C[C@H](O)COC[C@H]3O[C@@H](CC(=O)NCCCN4CCOCC4)CC[C@@H]32)c1 | · | · | · | -4 | ·
O=C(Nc1nc(-c2ccc(Cl)cc2Cl)cs1)C1CCCO1 (stereo not drawn) | 1 | 6 | 12 | · | 5
SMILES | Wnt act | AHR activator | MITF TRPM1 HTS | esBAF inh | FXN GAA850 act
Nc1[nH]ncc1N=Nc1ccc(Cl)cc1 | · | 5 | 64 | 47* | 1
Cc1ccc(/C=C(\C#N)c2nc3ccccc3[nH]2)s1 | · | 93* | 50 | 98* | 6
CC(C)(C)c1ccc(-c2noc(-c3ccno3)n2)cc1 | -3 | -1 | 118* | 26 | 7
C[C@@H]1CCCCO[C@@H](CN(C)C(=O)CCCN(C)C)[C@@H](C)CN([C@H](C)CO)C(=O)c2cc(NC(=O)NC3CCCCC3)ccc2O1 | · | · | · | -2 | ·
Brc1ccc(C2=Nc3ccccc3C(c3ccncc3)=NN2)cc1 | -1 | 8 | 0 | · | 1
CCNC(=O)C[C@H]1CC[C@@H]2[C@H](COc3ccc(NC(=O)c4ccc(F)cc4)cc3C(=O)N2C)O1 | · | · | · | 0 | ·
CNc1cccc(-c2ccccc2C(C)=O)n1 | -3 | · | · | 2 | 0
Cc1ccc2cccnc2c1NC(=S)NC(=O)c1ccccc1 | · | 69* | 6 | -12 | -2
COc1ccc(CN(C)C[C@@H]2Oc3c(NS(C)(=O)=O)cccc3C(=O)N([C@H](C)CO)C[C@H]2C)cc1 | · | · | · | -3 | ·
CNC(=O)c1ccc(-c2cc(C(F)(F)F)nn2C)s1 | 35* | -7 | · | · | 3
c1ccc(OCc2nc(-c3ccccc3)no2)cc1 | 78* | 1 | 102* | 68* | 2
O=C(CCS(=O)(=O)Cc1ccccc1)Nc1ncc([N+](=O)[O-])s1 | 19 | 22 | 45 | 42* | -1
CCCNC(=O)N1C[C@@H]2[C@H](c3ccccc31)[C@H](CO)N2C(=O)NC(C)C | · | · | · | -5 | ·
CCNS(=O)(=O)c1ccc2nc(NC(=O)/C=C/c3cc(OC)c(OC)c(OC)c3)sc2c1 | 50* | 18 | 2 | · | 1
O=C(C[C@H]1C=C[C@H](NS(=O)(=O)c2ccccc2)[C@H](CO)O1)NCCN1CCCCC1 | · | · | · | 0 | ·
O=C(CNc1cccc(F)c1)N1CCc2ccccc2C1 | 36* | 9 | ? | 51* | 6
Cc1cc(C)cc(NC(=S)/N=C(\N)Nc2nc(C)c3ccccc3n2)c1 | · | 21 | -11 | · | 0
CCCC(=O)Nc1cc(-c2nc3ncccc3o2)ccc1C | -1 | 17 | -10 | -2 | -1
Cc1ccc(C(=O)Nc2ccc(N3CCN(S(C)(=O)=O)CC3)cc2)cc1 | -2 | -1 | 15 | 6 | 1
COc1ccc(NS(=O)(=O)c2cn(C)c(=O)n(C)c2=O)cc1 | 42* | -1 | -8 | 1 | 1
O=C(Nc1nnc(-c2ccccc2)s1)c1ccc(F)cc1 | 12 | 1 | 84* | 47* | 5
O=C(Cc1cccs1)NCc1ccc(Cl)cc1Cl | 27 | 7 | · | 66* | 5
Cc1ccc(NC(=O)NNC(=O)COc2ccc([N+](=O)[O-])cc2)cc1C | 0 | 4 | -2 | -4 | -2
CCCNC(=O)C[C@H]1CC[C@H]2[C@@H](COC[C@H](O)CN2CC2CCCCC2)O1 | · | · | · | -4 | ·
Nc1c(Cl)cc(-c2csc(N3CCCC3c3nc4cc(Cl)c(Cl)cc4n3CCCO)n2)cc1Cl (stereo not drawn) | -9 | 16 | -1 | 0 | 2
SMILES | Wnt act | AHR activator | MITF TRPM1 HTS | esBAF inh | FXN GAA850 act
Cc1cccc(-c2cc3nc(C)cc(C)n3n2)c1 | -1 | 43 | 28 | 66* | 6
CN(C)C(=O)C[C@H]1CC[C@H]2[C@@H](COc3ccc(NC(=O)C4CC4)cc3C(=O)N2C)O1 | · | · | · | 0 | ·
O=S(=O)(N[C@H]1CC[C@@H](CCn2cc(-c3cccc(F)c3)nn2)O[C@H]1CO)c1ccc(Cl)cc1 | · | · | · | 9 | ·
O=[N+]([O-])c1ccccc1NCCNc1ncc(C(F)(F)F)cc1Cl | · | 21 | 38 | · | 2
Cc1cc(-c2csc(Nc3ccccn3)n2)ccc1F | -3 | 65* | 7 | 17 | 1
Cc1cc(C)c2nc(C(F)(F)F)c(C#N)c(N)c2c1 | · | 12 | 14 | -7 | -2
COc1cccc2c1OC1(CCN(C(C)C)CC1)N1N=C(c3cccnc3)CC21 (stereo not drawn) | 34* | 4 | · | · | 1

Assay outcomes deposited in PubChem BioAssay by several laboratories.
